Assay [1] can be described thus: ATG_TCF_b_cat_CIS: Attagene CIS-FACTORIAL HepG2 Assay for human T-Cell-Factor with beta-catenin (TCF/b-cat) (AID 2282965; active means hit-call score of the fitted dose curve at least 0.9, where 1 is the maximum; inactive means score below 0.9). To be noted: HepG2 TCF/beta-catenin cis-reporter transcription, actives raise or lower the signal. The gist of the method: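 Cells of the HepG2 line carry transiently transfected reporter units whose promoters respond to endogenous factors. Twenty-four hours post-dosing, reporter mRNA induction is measured by fluorescent RT-PCR and capillary electrophoresis, with DMSO as baseline.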

A short description of assay [2]: ATG_TAL_CIS: Attagene CIS-FACTORIAL HepG2 Assay for human TAL Basal Promoter (AID 2282966; active means hit-call score of the fitted dose curve at least 0.9, where 1 is the maximum; inactive means score below 0.9;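 further: background control endpoint measuring basal TAL promoter reporter mRNA not a specific factor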). The note with it: HepG2 Attagene cis-factorial TAL promoter reporter; actives raise or lower the signal. The gist of the method:
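Basal-promoter background-control endpoint from a multiplexed HepG2 reporter panel. Cells were exposed 24 h, then reporter mRNA was read by RT-PCR/CE fluorescence and fitted in both directions relative to DMSO.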

Assay [3] is described as follows: ATG_TGFb_CIS: Attagene CIS-FACTORIAL HepG2 Assay for human Transforming Growth Factor (TGF) (AID 2282967; active means hit-call score of the fitted dose curve at least 0.9, where 1 is the maximum; inactive means score below 0.9). To be noted: HepG2 Attagene CIS TGFb reporter, mRNA transcription; actives raise or lower the signal. In a few lines:
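Transcript-level reporter readout: HepG2 transfectants, 24 h exposure, RNA to cDNA, reporter-specific PCR, fluorescent primer extension, capillary sizing against ROX standards. Gain- or loss-of-signal relative to DMSO.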

Assay [4] is described as follows: ATG_VDRE_CIS: Attagene CIS-FACTORIAL HepG2 Assay for human Vitamin D Receptor Element (VDRE) (AID 2282968; active means hit-call score of the fitted dose curve at least 0.9, where 1 is the maximum; inactive means score below 0.9). The note with it: HepG2 VDRE cis-reporter transcription, actives raise or lower the signal. The gist of the method:
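Compounds were applied for 24 h to HepG2 cells transfected with promoter-regulated reporter units. Total RNA was reverse-transcribed, and reporter amplicons were fluorescently labelled and sized by capillary electrophoresis.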

Assay [5] concerns the target Nuclear receptor subfamily 1 group I member 3 (Homo sapiens) (UniProt Q14994). Put plainly: ATG_CAR_TRANS: Attagene TRANS-FACTORIAL HepG2 Assay for human Constitutive Androstane Receptor (CAR) (AID 2282969).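 Further: activators raise reporter mRNA above DMSO so AC50 marks induction.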 The note with it: HepG2 Attagene TRANS-FACTORIAL CAR reporter. In a few lines:
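Transiently transfected HepG2, multiplex TRANS reporters (CAR-Gal4 chimera driving GAL4-UAS reporter). 24 h dosing. Readout: reporter transcript by RT-PCR + capillary electrophoresis, fluorescence intensity; positive direction vs DMSO.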

For assay [6], the target named is Estrogen receptor (Homo sapiens) (UniProt P03372). Put plainly: ATG_ERa_TRANS: Attagene TRANS-FACTORIAL HepG2 Assay for human Estrogen Receptor alpha (ERa) (AID 2282970). To be noted: HepG2 Attagene TRANS ERa GAL4 reporter, mRNA. In a few lines: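 Gal4-fusion ERa transactivation, measured as reporter transcript level in transiently transfected HepG2 cells. Exposure 24 h; RT-PCR plus capillary electrophoresis with fluorescence detection.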

Assay [7] concerns the target Steroid hormone receptor ERR1 (Homo sapiens) (UniProt P11474). Put plainly: ATG_ERRa_TRANS: Attagene TRANS-FACTORIAL HepG2 Assay for human Estrogen-Related Receptor alpha (ERRa) (AID 2282971). To be noted: HepG2 Attagene TRANS reporter, ERRa transactivation. The gist of the method: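 HepG2 cells transiently transfected with GAL4-UAS reporter units and chimeric NR-Gal4 constructs; after 24 hour compound incubation, reporter mRNA quantified by RT-PCR, fluorescent labelling and capillary electrophoresis, gain of signal versus DMSO.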

Assay [8] concerns the target X-box-binding protein 1 (Homo sapiens) (UniProt P17861). Description: ATG_Xbp1_CIS: Attagene CIS-FACTORIAL HepG2 Assay for human X-box Binding Protein 1 (XBP1) (AID 2282972; active means hit-call score of the fitted dose curve at least 0.9, where 1 is the maximum; inactive means score below 0.9). To be noted: HepG2 XBP1 cis-element reporter, Attagene multiplex; actives raise or lower the signal. The gist of the method:
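Changes in reporter transcript abundance, read by RT-PCR and capillary electrophoresis, reflect endogenous transcription factor activity. Transfected HepG2 cells received compound for 24 hours; DMSO defined baseline for bidirectional analysis.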

Assay [9] addresses Bile acid receptor (Homo sapiens) (UniProt Q96RI1). Description: ATG_FXR_TRANS: Attagene TRANS-FACTORIAL HepG2 Assay for Farnesoid X Receptor (FXR) (AID 2282979).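 Further: hits raise reporter mRNA above DMSO so AC50 marks FXR activation.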 The note with it: HepG2 Attagene TRANS FXR-GAL4 reporter transcription. In a few lines: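 HepG2 cells were transiently transfected with GAL4-UAS reporters driven by chimeric NR-Gal4 proteins and dosed for 24 h. Reporter mRNA was quantified by RT-PCR, fluorescent labelling, HpaI digestion and capillary electrophoresis, with gain of signal scored versus DMSO.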

Assay [10] has as its target Oxysterols receptor LXR-alpha (Homo sapiens) (UniProt Q13133). Description: ATG_LXRa_TRANS: Attagene TRANS-FACTORIAL HepG2 Assay for human Liver X Receptor alpha (LXRa) (AID 2282980). To be noted: HepG2 Attagene TRANS reporter, LXRa transactivation. In a few lines:
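HepG2 cells transiently transfected with GAL4-UAS reporter units for chimeric NR-Gal4 proteins, exposed to chemicals for 24 h. Reporter mRNA quantified by RT-PCR and capillary electrophoresis; gain of signal fitted relative to DMSO.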

Assay [11] is described as follows: ATG_M_06_TRANS: Attagene TRANS-FACTORIAL HepG2 Assay for M06 Transcription Factor (Internal Marker) (AID 2282983). The note with it: HepG2 Attagene TRANS M06 internal marker reporter. The gist of the method: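 mRNA levels of a reporter transcript, quantified as FAM fluorescence on capillary electrophoresis, served as readout. HepG2 cells expressing exogenous GAL4-chimera reporter constructs were exposed for 24 h. Gain of signal over DMSO was evaluated.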

Assay [12] is described as follows: ATG_M_19_TRANS: Attagene TRANS-FACTORIAL HepG2 Assay for M19 Transcription Factor (Internal Marker) (AID 2282974). To be noted: HepG2 Attagene TRANS-FACTORIAL M19 internal marker reporter. The gist of the method: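 Cells: human HepG2, transiently transfected with multiplexed reporter transcription units. Exposure: 24 h. Detection: RT-PCR of reporter mRNA with capillary electrophoresis. Analysis: gain-of-signal vs DMSO.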

The nature of assay [13]: ATG_GAL4_TRANS: Attagene TRANS-FACTORIAL HepG2 Assay for GAL4 (Internal Marker) (AID 2282976). The note with it: HepG2 Attagene TRANS GAL4 internal marker reporter. In a few lines:
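Background-control readout: GAL4-UAS reporter transcript in transiently transfected HepG2 cells after 24 h compound exposure. Measured by RT-PCR, 6-FAM primer extension, HpaI digest and capillary electrophoresis; gain-of-signal fit versus DMSO.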

In assay [14] the target is Glucocorticoid receptor (Homo sapiens) (UniProt P04150). Description: ATG_GR_TRANS: Attagene TRANS-FACTORIAL HepG2 Assay for human Glucocorticoid Receptor (GR) (AID 2282978).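 Further: activators score as hits since higher reporter transcript over DMSO is fitted.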 To be noted: HepG2 Attagene TRANS GR reporter, mRNA transcription. In a few lines:
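In this trans-factorial format, exogenous NR-GAL4 chimeric proteins in transfected HepG2 cells regulate GAL4-UAS reporter transcription. After 24 h treatment, reporter mRNA induction relative to DMSO is read by RT-PCR and capillary electrophoresis.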

Assay [15] can be described thus: ATG_M_32_TRANS: Attagene TRANS-FACTORIAL HepG2 Assay for M32 Transcription Factor (Internal Marker) (AID 2282984). The note with it: HepG2 Attagene TRANS M32 internal marker reporter. In a few lines: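 Internal-marker readout from a multiplexed transcription reporter panel. HepG2 cells were transfected with GAL4-UAS reporter units, treated 24 hours, and reporter transcript levels determined by fluorescence after RT-PCR and capillary separation.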

Assay [16] deals with Nuclear receptor subfamily 4 group A member 2 (Homo sapiens) (UniProt P43354). Description: ATG_NURR1_TRANS: Attagene TRANS-FACTORIAL HepG2 Assay for human Nuclear Receptor Related Protein 1 (NURR1) (AID 2282985). To be noted: HepG2 Attagene TRANS reporter, mRNA readout. The gist of the method: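 Endpoint: reporter mRNA increase relative to DMSO. HepG2 cells transfected with reporter units, treated 24 h; RNA processed by RT-PCR, labelling, HpaI digestion and capillary electrophoresis.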

In assay [17] the target is Transcriptional activator Myb (Homo sapiens) (UniProt P10242). Put plainly: ATG_Myb_CIS: Attagene CIS-FACTORIAL HepG2 Assay for human Myeloblastosis (Myb) Proto-Oncogene Transcription Factor (AID 2282986; active means hit-call score of the fitted dose curve at least 0.9, where 1 is the maximum; inactive means score below 0.9). To be noted: HepG2 Attagene CIS-FACTORIAL Myb reporter transcription; actives raise or lower the signal. In a few lines:
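Steps: transfect HepG2 with cis-regulated reporter units; dose with chemical for 24 h; isolate RNA, reverse-transcribe, PCR-amplify and FAM-label reporter sequences; digest with HpaI; resolve by capillary electrophoresis. Activity fitted in both directions relative to DMSO.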

Assay [18] deals with Oxysterols receptor LXR-beta (Homo sapiens) (UniProt P55055). Put plainly: ATG_LXRb_TRANS: Attagene TRANS-FACTORIAL HepG2 Assay for human Liver X Receptor beta (LXRb) (AID 2282981). The note with it: HepG2 Attagene TRANS GAL4-LXRb reporter, mRNA. The gist of the method: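 Multiplexed reporter assay, HepG2, 24 h dosing. Fluorescence of labelled RT-PCR products after capillary electrophoresis gives transcript level; positive fitting direction relative to DMSO.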

Assay [19] concerns the target Estrogen-related receptor gamma (Homo sapiens) (UniProt P62508). Put plainly: ATG_ERRg_TRANS: Attagene TRANS-FACTORIAL HepG2 Assay for human Estrogen-Related Receptor gamma (ERRg) (AID 2282977).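 Further: hits increase reporter signal over DMSO so potencies reflect activators.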 To be noted: HepG2 Attagene TRANS reporter, ERRg transactivation. The gist of the method: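 Exogenous NR-Gal4 chimera activity measured as reporter transcript induction after 24 h in transiently transfected HepG2 cells. RNA reverse-transcribed, PCR-amplified, 6-FAM-labelled and resolved by capillary electrophoresis; increase over DMSO baseline.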

Usually AC50 stands for the concentration giving half of the maximal activity seen.

Records with an inconclusive call do not appear. Active and inactive are the calls of the source. How the source made its calls, unless noted: active means hit-call score of the fitted dose curve at least 0.9, where 1 is the maximum; inconclusive means response in the unintended direction; inactive means score below 0.9.

Transcriptional activator Myb (Homo sapiens), sequence (P10242 whole entry, looked up): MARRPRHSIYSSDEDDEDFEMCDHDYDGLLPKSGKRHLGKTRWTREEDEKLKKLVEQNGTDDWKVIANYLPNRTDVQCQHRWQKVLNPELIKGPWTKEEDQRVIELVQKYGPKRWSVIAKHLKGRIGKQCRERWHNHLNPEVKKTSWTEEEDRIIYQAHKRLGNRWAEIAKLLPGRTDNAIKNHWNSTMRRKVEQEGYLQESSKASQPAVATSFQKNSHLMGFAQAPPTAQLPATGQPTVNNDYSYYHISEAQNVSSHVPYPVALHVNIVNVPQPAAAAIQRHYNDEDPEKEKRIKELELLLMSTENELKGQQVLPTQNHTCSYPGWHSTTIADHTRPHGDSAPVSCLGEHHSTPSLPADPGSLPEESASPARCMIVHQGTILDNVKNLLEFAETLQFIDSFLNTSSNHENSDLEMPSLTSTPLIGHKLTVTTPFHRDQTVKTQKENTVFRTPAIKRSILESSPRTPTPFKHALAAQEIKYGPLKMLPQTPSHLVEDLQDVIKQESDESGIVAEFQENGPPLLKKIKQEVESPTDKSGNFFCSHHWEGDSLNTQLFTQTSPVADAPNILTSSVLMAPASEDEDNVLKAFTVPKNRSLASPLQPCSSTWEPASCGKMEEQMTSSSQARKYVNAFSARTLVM
Nuclear receptor subfamily 1 group I member 3 (Homo sapiens), sequence (Q14994 whole entry, looked up, the tested form may be a part): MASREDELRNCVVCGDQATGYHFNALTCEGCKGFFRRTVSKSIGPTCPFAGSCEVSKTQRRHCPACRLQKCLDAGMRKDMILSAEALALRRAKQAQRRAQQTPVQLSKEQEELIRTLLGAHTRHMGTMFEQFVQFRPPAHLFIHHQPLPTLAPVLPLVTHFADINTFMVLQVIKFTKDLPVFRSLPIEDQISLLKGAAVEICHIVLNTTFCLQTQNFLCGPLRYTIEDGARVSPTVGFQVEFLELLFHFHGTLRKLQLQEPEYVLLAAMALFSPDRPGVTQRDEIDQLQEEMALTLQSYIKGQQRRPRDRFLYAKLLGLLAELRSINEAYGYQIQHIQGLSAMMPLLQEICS
X-box-binding protein 1 (Homo sapiens), sequence (P17861 whole entry, looked up): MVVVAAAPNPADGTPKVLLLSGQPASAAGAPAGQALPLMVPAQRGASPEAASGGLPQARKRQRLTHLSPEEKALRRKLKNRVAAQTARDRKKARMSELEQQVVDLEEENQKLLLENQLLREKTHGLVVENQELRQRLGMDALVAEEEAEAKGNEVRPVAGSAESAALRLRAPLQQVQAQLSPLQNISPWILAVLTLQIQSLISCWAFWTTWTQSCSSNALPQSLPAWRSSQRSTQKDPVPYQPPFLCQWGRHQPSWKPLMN
Steroid hormone receptor ERR1 (Homo sapiens), sequence (P11474 whole entry, looked up, the tested form may be a part): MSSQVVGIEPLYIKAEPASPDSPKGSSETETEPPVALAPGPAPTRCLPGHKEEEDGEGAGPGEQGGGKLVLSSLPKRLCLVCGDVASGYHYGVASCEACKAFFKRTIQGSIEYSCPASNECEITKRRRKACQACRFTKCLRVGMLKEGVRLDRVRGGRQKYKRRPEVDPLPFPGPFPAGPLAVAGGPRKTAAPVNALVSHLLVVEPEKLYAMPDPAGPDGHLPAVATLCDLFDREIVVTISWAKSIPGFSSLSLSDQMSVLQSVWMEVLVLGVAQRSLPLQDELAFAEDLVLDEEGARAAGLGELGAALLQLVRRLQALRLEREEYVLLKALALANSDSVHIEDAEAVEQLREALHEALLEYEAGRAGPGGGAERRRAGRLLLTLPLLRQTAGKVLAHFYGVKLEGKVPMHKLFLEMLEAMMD
Estrogen receptor (Homo sapiens), sequence (P03372 whole entry, looked up, the tested form may be a part): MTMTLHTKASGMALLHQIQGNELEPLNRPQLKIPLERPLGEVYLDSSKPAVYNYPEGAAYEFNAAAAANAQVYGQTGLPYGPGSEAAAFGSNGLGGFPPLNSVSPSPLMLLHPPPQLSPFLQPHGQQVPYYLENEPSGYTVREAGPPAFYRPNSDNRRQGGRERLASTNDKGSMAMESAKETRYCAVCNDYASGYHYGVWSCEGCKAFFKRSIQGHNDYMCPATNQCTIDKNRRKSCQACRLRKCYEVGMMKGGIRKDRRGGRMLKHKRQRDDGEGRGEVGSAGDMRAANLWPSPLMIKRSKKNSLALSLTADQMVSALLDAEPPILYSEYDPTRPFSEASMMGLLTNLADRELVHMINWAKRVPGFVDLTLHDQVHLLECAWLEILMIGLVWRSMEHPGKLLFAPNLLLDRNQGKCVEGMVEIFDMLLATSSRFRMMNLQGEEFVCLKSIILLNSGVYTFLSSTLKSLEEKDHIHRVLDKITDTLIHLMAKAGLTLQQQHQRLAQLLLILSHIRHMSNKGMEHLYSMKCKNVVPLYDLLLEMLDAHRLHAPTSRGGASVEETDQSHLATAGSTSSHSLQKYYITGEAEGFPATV
Bile acid receptor (Homo sapiens), sequence (Q96RI1 whole entry, looked up, the tested form may be a part): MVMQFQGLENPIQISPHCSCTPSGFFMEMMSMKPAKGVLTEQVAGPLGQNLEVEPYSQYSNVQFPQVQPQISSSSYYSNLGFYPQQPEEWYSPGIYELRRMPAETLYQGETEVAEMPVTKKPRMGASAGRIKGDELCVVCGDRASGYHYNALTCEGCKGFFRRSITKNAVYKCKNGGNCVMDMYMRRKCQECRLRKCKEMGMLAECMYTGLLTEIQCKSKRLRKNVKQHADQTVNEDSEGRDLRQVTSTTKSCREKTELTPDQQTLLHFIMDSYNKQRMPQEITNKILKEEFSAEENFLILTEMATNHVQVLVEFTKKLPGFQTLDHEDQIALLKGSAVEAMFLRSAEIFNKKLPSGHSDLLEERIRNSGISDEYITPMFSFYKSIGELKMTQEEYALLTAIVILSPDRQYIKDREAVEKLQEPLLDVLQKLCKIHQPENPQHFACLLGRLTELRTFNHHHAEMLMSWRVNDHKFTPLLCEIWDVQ
Nuclear receptor subfamily 4 group A member 2 (Homo sapiens), sequence (P43354 whole entry, looked up): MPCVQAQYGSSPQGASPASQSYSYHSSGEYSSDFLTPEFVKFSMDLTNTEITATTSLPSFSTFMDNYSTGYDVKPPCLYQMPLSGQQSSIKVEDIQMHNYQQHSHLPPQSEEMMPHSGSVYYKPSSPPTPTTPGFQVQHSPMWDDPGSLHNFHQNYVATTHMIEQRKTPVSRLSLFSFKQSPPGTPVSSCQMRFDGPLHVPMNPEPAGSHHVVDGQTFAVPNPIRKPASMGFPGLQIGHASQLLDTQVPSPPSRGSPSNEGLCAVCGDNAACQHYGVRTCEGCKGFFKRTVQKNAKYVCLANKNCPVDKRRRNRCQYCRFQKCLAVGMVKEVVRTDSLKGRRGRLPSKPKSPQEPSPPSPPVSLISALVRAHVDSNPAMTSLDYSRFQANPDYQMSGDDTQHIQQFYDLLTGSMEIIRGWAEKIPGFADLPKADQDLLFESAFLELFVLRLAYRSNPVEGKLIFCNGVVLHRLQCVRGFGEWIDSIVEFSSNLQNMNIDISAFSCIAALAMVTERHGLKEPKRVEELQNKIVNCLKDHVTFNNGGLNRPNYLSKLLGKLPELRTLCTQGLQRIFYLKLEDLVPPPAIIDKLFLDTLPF
Oxysterols receptor LXR-beta (Homo sapiens), sequence (P55055 whole entry, looked up, the tested form may be a part): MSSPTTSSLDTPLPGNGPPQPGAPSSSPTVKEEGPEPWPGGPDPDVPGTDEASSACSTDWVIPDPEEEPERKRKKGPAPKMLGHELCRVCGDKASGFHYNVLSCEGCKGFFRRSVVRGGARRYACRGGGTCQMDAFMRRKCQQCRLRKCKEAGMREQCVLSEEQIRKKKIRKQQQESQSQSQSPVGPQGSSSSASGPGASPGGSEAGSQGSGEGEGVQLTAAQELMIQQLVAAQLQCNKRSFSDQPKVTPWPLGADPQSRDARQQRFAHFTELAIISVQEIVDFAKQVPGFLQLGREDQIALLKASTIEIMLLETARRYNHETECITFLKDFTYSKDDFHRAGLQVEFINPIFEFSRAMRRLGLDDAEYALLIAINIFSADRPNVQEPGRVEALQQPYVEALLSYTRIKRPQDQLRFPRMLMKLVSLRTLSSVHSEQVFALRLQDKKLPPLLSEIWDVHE
Oxysterols receptor LXR-alpha (Homo sapiens), sequence (Q13133 whole entry, looked up, the tested form may be a part): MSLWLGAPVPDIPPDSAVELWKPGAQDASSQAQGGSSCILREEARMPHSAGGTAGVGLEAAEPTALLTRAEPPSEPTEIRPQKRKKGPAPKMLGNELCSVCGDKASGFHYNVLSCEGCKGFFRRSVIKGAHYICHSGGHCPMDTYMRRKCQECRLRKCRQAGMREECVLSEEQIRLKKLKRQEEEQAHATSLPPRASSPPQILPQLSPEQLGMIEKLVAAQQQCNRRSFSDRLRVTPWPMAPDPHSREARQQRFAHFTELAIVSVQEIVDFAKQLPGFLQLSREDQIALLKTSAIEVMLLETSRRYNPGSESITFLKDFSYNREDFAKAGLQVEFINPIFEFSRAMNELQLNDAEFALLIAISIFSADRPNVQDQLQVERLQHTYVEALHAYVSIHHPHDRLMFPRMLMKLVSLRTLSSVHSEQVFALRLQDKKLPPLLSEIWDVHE
Estrogen-related receptor gamma (Homo sapiens), sequence (P62508 whole entry, looked up, the tested form may be a part): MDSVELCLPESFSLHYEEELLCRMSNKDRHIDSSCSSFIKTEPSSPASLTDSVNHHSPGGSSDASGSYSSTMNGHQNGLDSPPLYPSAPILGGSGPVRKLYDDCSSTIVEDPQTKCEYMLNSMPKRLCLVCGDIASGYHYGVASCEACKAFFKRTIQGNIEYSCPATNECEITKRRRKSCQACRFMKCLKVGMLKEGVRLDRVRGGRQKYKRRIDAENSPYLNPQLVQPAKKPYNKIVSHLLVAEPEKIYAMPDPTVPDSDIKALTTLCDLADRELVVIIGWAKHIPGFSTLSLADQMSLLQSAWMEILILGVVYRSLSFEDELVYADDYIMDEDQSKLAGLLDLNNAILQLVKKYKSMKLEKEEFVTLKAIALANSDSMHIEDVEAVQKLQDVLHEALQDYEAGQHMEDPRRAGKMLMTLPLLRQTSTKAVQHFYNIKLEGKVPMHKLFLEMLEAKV

In the case of `FC(F)(F)C(F)(F)C(F)(F)C(F)(F)C(F)(F)C(F)(F)C(F)(F)I`, the molecule was classed as inactive in assay [1], in assay [2], in assay [3], in assay [4], in assay [5] and in [7]. Moreover, the result in assay [8], in assay [9], in assay [10] and in assay [11] was inactive. Besides, the concentration at half-maximal activity (AC50) in assay [6] is 3.7 µM (active).
As to `COC(=O)CCC(F)(F)C(F)(F)C(F)(F)C(F)(F)F`, the result in [1], in [2], in assay [3], in [4], in assay [5] and in [8] was inactive. Moreover, the molecule was called inactive in [12], in assay [13], in assay [9] and in [11]. The AC50 in [6] was 5.85 µM (active).
In the case of `O[Si](c1ccccc1)(c1ccccc1)c1ccccc1`, the molecule was called inactive in assay [1], in assay [2], in [3], in assay [4], in [5] and in [7]. Further, the call in assay [8], in [14], in assay [11], in [15], in [16] and in [17] was inactive. Also, the concentration at half-maximal activity (AC50) is 4.11 µM (active) in assay [6] and 85.2 µM (active) in assay [9].
For `O=C(O)C(F)(F)C(F)(F)OC(F)(F)F`, the call in assay [1], in assay [2], in [3], in [4], in assay [5] and in assay [6] was inactive. In addition, the molecule was classed as inactive in assay [7], in [8], in assay [13], in assay [10], in [18] and in [11]. In addition, the result in assay [15] and in [17] was inactive.
Consider `CC(C)(C)C(=O)CC(=O)C(F)(F)C(F)(F)C(F)(F)F`, for which the call in assay [1], in assay [2], in [3], in assay [4], in assay [5] and in assay [6] was inactive. Moreover, the result in assay [7], in assay [8], in [19], in assay [9], in assay [18] and in assay [11] was inactive. Further, the molecule was called inactive in assay [16] and in assay [17].

Values taken from PubChem BioAssay (EPA / NIEHS).
